For one compound, EC50 results are on record in PubChem BioAssay AID588442 (The Scripps Research Institute Molecular Screening Center, 2011).

The nature of the experiment: optical interference in Abeta FP readout, dose response, artefact control for IDE activator project, biochemical, fluorescence polarization (AID 588442). The conditions noted are these: FP artifact counterscreen, fluorescein-Abeta, no enzyme activity.

Results with a measured potency or affinity are listed apart. More than one record can exist for a structure, and the calls need not agree. A number with no mark means an inactive call.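 How the source made its calls: active means EC50 of 10 µM or lower; inactive means EC50 above 10 µM or not measured.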

Take `C[n+]1c2cc(N)ccc2cc2ccc(N)cc21`: the EC50 is above 54.7 µM.
